# Where two headings read alike, the source gives them in different places.
# What was measured:
# [1] = system: JAK1(JH2domain-pseudokinase); settings: concentration: 1 μM,replicates: in singlicate; n = 1
# [2] = system: JAK2(JH1domain-catalytic); settings: concentration: 1 μM,replicates: in singlicate; n = 1
# [3] = system: JAK3(JH1domain-catalytic); settings: concentration: 1 μM,replicates: in singlicate; n = 1
# JNK1 = system: T1, JNK1; settings: concentration: 1 μM,replicates: in singlicate; n = 1
# T1 construct: gene MAPK8
# JNK2 = system: T2, JNK2; settings: concentration: 1 μM,replicates: in singlicate; n = 1
# T2 construct: gene MAPK9
# JNK3 = system: T3, JNK3; settings: concentration: 1 μM,replicates: in singlicate; n = 1
# T3 construct: gene MAPK10
# KIT-autoinhibited = settings: concentration: 1 μM,replicates: in singlicate; n = 1
# KIT = settings: concentration: 1 μM,replicates: in singlicate; n = 1
# LATS1 = settings: concentration: 1 μM,replicates: in singlicate; n = 1
# LATS2 = settings: concentration: 1 μM,replicates: in singlicate; n = 1
# LCK = settings: concentration: 1 μM,replicates: in singlicate; n = 1
# LIMK1 = settings: concentration: 1 μM,replicates: in singlicate; n = 1
# LIMK2 = settings: concentration: 1 μM,replicates: in singlicate; n = 1
# LKB1 = system: T4, LKB1; settings: concentration: 1 μM,replicates: in singlicate; n = 1
# T4 construct: gene STK11
# LOK = system: T5, LOK; settings: concentration: 1 μM,replicates: in singlicate; n = 1
# T5 construct: gene STK10
# LRRK2 = settings: concentration: 1 μM,replicates: in singlicate; n = 1
# LTK = settings: n = 1
# LYN = settings: concentration: 1 μM,replicates: in singlicate; n = 1
# LZK = system: T6, LZK; settings: concentration: 1 μM,replicates: in singlicate; n = 1
# T6 construct: gene MAP3K13
# MAK = settings: concentration: 1 μM,replicates: in singlicate; n = 1
# [4] = concentration: 1 μM,replicates: in singlicate
# 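Note: KINOMEscan kinase panel screen.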
smiles,measurement,setting,value
COc1ccc(Nc2nccc(N3CCC(NC(=O)c4cccc(C#N)c4)C3)n2)cc1 (centres unmarked) [GSK1379730],%Inh,[1],0%
same,%Inh,[2],12%
same,%Inh,[3],0%
same,%Inh,JNK1,15%
same,%Inh,JNK2,16%
same,%Inh,JNK3,10%
same,%Inh,KIT-autoinhibited,0%
same,%Inh,KIT,0%
same,%Inh,LATS1,0%
same,%Inh,LATS2,0%
same,%Inh,LCK,23%
same,%Inh,LIMK1,0%
same,%Inh,LIMK2,0%
same,%Inh,LKB1,2%
same,%Inh,LOK,0%
same,%Inh,LRRK2,31%
same,%Inh,LTK; [4],0%
same,%Inh,LYN,0%
same,%Inh,LZK,0%
same,%Inh,MAK,26%
CCN1CCN(CCCC(=O)Nc2n[nH]c3nc(-c4ccc(O)cc4)c(Br)cc23)CC1 [SB-731579],%Inh,[1],0%
same,%Inh,[2],80%
same,%Inh,[3],87%
same,%Inh,JNK1,55%
same,%Inh,JNK2,38%
same,%Inh,JNK3,34%
same,%Inh,KIT-autoinhibited,15%
same,%Inh,KIT,31%
same,%Inh,LATS1,0%
same,%Inh,LATS2,0%
same,%Inh,LCK,66%
same,%Inh,LIMK1,0%
same,%Inh,LIMK2,0%
same,%Inh,LKB1,23%
same,%Inh,LOK,13%
same,%Inh,LRRK2,0%
same,%Inh,LTK; [4],20%
same,%Inh,LYN,0%
same,%Inh,LZK,0%
same,%Inh,MAK,35%
CNC(=O)c1ccccc1Nc1nc(Nc2cccc(CS(C)(=O)=O)c2)ncc1C.O=CO [GSK1520489],%Inh,[1],97.8%
same,%Inh,[2],98.7%
same,%Inh,[3],99.9%
same,%Inh,JNK1,99.9%
same,%Inh,JNK2,99.7%
same,%Inh,JNK3,99.9%
same,%Inh,KIT-autoinhibited,62%
same,%Inh,KIT,97.8%
same,%Inh,LATS1,71%
same,%Inh,LATS2,69%
same,%Inh,LCK,99.8%
same,%Inh,LIMK1,47%
same,%Inh,LIMK2,0%
same,%Inh,LKB1,0%
same,%Inh,LOK,99.8%
same,%Inh,LRRK2,90%
same,%Inh,LTK; [4],89%
same,%Inh,LYN,95.1%
same,%Inh,LZK,97.3%
same,%Inh,MAK,0%
COc1cccc(OC)c1C(=O)Nc1cccc(-c2nn3ccccc3c2-c2ccnc(Nc3cccc(F)c3)n2)c1 [GSK361065],%Inh,[1],4%
same,%Inh,[2],3%
same,%Inh,[3],0%
same,%Inh,JNK1,44%
same,%Inh,JNK2,0%
same,%Inh,JNK3,0%
same,%Inh,KIT-autoinhibited,11%
same,%Inh,KIT,90.9%
same,%Inh,LATS1,6%
same,%Inh,LATS2,10%
same,%Inh,LCK,24%
same,%Inh,LIMK1,31%
same,%Inh,LIMK2,15%
same,%Inh,LKB1,6%
same,%Inh,LOK,90%
same,%Inh,LRRK2,0%
same,%Inh,LTK; 1 µM,13%
same,%Inh,LYN,8%
same,%Inh,LZK,8%
same,%Inh,MAK,14%
Cc1nnc(-c2ccc3occ(-c4ccc(S(C)=O)cc4)c3n2)o1 (centres unmarked),%Inh,[1],0%
same,%Inh,[2],0%
same,%Inh,[3],0%
same,%Inh,JNK1,0%
same,%Inh,JNK2,0%
same,%Inh,JNK3,0%
same,%Inh,KIT-autoinhibited,0%
same,%Inh,KIT,0%
same,%Inh,LATS1,0%
same,%Inh,LATS2,0%
same,%Inh,LCK,0%
same,%Inh,LIMK1,0%
same,%Inh,LIMK2,0%
same,%Inh,LKB1,3%
same,%Inh,LOK,0%
same,%Inh,LRRK2,0%
same,%Inh,LTK; [4],0%
same,%Inh,LYN,0%
same,%Inh,LZK,0%
same,%Inh,MAK,0%
CC(C(=O)NC1CCN(c2ccnc(Nc3ccc(F)cc3)n2)C1)c1ccc(Cl)cc1 (centres unmarked) [GSK1379713],%Inh,[1],0%
same,%Inh,[2],7%
same,%Inh,[3],0%
same,%Inh,JNK1,2%
same,%Inh,JNK2,0%
same,%Inh,JNK3,0%
same,%Inh,KIT-autoinhibited,0%
same,%Inh,KIT,10%
same,%Inh,LATS1,0%
same,%Inh,LATS2,0%
same,%Inh,LCK,22%
same,%Inh,LIMK1,0%
same,%Inh,LIMK2,0%
same,%Inh,LKB1,0%
same,%Inh,LOK,0%
same,%Inh,LRRK2,14%
same,%Inh,LTK; [4],0%
same,%Inh,LYN,0%
same,%Inh,LZK,0%
same,%Inh,MAK,12%
Cn1ccc2ncnc(Oc3ccc(NC(=O)Nc4cc(C(C)(C)C)on4)c(Cl)c3)c21,%Inh,[1],0%
same,%Inh,[2],8%
same,%Inh,[3],6%
same,%Inh,JNK1,12%
same,%Inh,JNK2,48%
same,%Inh,JNK3,7%
same,%Inh,KIT-autoinhibited,30%
same,%Inh,KIT,100%
same,%Inh,LATS1,20%
same,%Inh,LATS2,25%
same,%Inh,LCK,98.2%
same,%Inh,LIMK1,13%
same,%Inh,LIMK2,17%
same,%Inh,LKB1,0%
same,%Inh,LOK,99.9%
same,%Inh,LRRK2,3%
same,%Inh,LTK; [4],39%
same,%Inh,LYN,95.4%
same,%Inh,LZK,0%
same,%Inh,MAK,0%
CC(=O)c1c(-c2ccncc2)[nH]c(-c2ccncc2)c1C [GW493036],%Inh,[1],0%
same,%Inh,[2],20%
same,%Inh,[3],0%
same,%Inh,JNK1,25%
same,%Inh,JNK2,8%
same,%Inh,JNK3,11%
same,%Inh,KIT-autoinhibited,0%
same,%Inh,KIT,0%
same,%Inh,LATS1,7%
same,%Inh,LATS2,4%
same,%Inh,LCK,0%
same,%Inh,LIMK1,0%
same,%Inh,LIMK2,1%
same,%Inh,LKB1,0%
same,%Inh,LOK,0%
same,%Inh,LRRK2,26%
same,%Inh,LTK; [4],0%
same,%Inh,LYN,0%
same,%Inh,LZK,42%
same,%Inh,MAK,34%
CN(c1cccc(CNc2nc(Nc3ccc4c(c3)CC(=O)N4)ncc2C(F)(F)F)c1)S(C)(=O)=O,%Inh,[1],79%
same,%Inh,[2],98.1%
same,%Inh,[3],100%
same,%Inh,JNK1,40%
same,%Inh,JNK2,31%
same,%Inh,JNK3,35%
same,%Inh,KIT-autoinhibited,31%
same,%Inh,KIT,57%
same,%Inh,LATS1,29%
same,%Inh,LATS2,24%
same,%Inh,LCK,42%
same,%Inh,LIMK1,0%
same,%Inh,LIMK2,0%
same,%Inh,LKB1,5%
same,%Inh,LOK,0%
same,%Inh,LRRK2,18%
same,%Inh,LTK; [4],60%
same,%Inh,LYN,18%
same,%Inh,LZK,0%
same,%Inh,MAK,0%
COc1cc2c(Nc3ccc(NC(=O)c4ccccc4)cc3)ncnc2cc1OCCCN1CCOCC1 [GSK301329],%Inh,[1],0%
same,%Inh,[2],0%
same,%Inh,[3],0%
same,%Inh,JNK1,0%
same,%Inh,JNK2,19%
same,%Inh,JNK3,12%
same,%Inh,KIT-autoinhibited,41%
same,%Inh,KIT,99.1%
same,%Inh,LATS1,0%
same,%Inh,LATS2,0%
same,%Inh,LCK,87%
same,%Inh,LIMK1,3%
same,%Inh,LIMK2,0%
same,%Inh,LKB1,0%
same,%Inh,LOK,77%
same,%Inh,LRRK2,33%
same,%Inh,LTK; [4],27%
same,%Inh,LYN,52%
same,%Inh,LZK,55%
same,%Inh,MAK,0%
